# How the values were obtained:
# Assay in all cases: DAPPL (digital affinity profiling via proximity ligation, sequencing); 10 mM Tris-HCl pH 7.5, 50 mM NaCl, 1 mM DTT, 4% glycerol, room temperature, 30 min; GST-TFs on glutathione beads, 16-mer random dsDNA library, 0.1% formaldehyde crosslink after washing; high values mean tight binding
# FLI1 = target: T1, FLI1 (Homo sapiens, UniProt Q01543 1-452); details: protein: recombinant; tags: N-terminal GST; dsDNA, one strand shown
# T1 sequence: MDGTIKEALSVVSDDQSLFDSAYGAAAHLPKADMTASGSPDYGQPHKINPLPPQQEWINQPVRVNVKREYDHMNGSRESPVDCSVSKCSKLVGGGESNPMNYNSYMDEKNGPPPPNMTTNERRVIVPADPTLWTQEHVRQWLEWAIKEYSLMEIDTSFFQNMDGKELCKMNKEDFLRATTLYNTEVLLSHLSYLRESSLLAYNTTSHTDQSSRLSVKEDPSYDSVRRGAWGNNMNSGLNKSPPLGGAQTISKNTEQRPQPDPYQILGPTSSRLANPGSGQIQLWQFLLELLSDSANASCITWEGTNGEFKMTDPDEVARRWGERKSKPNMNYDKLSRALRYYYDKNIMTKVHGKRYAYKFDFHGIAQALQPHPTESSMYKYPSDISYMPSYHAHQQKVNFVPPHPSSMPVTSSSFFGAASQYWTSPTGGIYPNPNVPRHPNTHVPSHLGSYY
# Summary of the method: (§1)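 Pools of DNA-barcoded human transcription factors, expressed in yeast as GST fusions on glutathione beads and combined with a tag-only sample, were incubated with 200 nmole of a 16-mer random double-stranded DNA library. Incubation took 30 min at room temperature in Tris/NaCl/DTT/glycerol buffer and was followed by washing, 0.1% formaldehyde crosslinking, proximity ligation (BsaI/T4 ligase, 1 h, 37 °C), PCR amplification and sequencing on an Illumina NextSeq500. Binding signal is the ratio of a hexamer's read frequency for a factor to its frequency for the tag-only sample.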
# ELK1 = target: T2, ELK1 (Homo sapiens, UniProt P19419 1-428); details: protein: recombinant; tags: N-terminal GST; dsDNA, one strand shown
# T2 sequence: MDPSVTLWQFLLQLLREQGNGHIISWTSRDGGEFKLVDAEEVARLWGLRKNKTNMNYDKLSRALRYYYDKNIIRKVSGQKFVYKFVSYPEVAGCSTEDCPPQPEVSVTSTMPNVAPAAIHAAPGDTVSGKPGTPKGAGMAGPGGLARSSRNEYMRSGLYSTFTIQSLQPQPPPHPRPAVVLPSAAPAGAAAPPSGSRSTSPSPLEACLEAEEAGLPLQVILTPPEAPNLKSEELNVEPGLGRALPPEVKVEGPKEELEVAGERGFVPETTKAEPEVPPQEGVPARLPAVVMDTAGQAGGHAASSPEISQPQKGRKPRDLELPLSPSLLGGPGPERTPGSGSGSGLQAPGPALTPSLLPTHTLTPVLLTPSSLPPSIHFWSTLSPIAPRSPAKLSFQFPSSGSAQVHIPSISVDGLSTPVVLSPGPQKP
# Summary of the method: as §1
# GABPA = target: T3, GABPA (Homo sapiens, UniProt Q06546 1-454); details: protein: recombinant; tags: N-terminal GST; dsDNA, one strand shown
# T3 sequence: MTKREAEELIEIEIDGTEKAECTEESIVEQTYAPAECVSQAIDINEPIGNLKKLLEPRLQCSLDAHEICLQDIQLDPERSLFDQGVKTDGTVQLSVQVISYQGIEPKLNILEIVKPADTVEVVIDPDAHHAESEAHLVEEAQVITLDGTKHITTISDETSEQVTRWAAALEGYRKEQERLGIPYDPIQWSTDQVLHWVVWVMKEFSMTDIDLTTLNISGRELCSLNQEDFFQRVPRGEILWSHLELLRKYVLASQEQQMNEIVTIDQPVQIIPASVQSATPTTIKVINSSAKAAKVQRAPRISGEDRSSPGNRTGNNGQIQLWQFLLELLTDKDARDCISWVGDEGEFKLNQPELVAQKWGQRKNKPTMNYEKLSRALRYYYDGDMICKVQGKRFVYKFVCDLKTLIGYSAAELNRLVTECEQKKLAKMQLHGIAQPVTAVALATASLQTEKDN
# Summary of the method: as §1
# ERG = target: T4, ERG (Homo sapiens, UniProt P11308 1-479); details: protein: recombinant; tags: N-terminal GST; dsDNA, one strand shown
# T4 sequence: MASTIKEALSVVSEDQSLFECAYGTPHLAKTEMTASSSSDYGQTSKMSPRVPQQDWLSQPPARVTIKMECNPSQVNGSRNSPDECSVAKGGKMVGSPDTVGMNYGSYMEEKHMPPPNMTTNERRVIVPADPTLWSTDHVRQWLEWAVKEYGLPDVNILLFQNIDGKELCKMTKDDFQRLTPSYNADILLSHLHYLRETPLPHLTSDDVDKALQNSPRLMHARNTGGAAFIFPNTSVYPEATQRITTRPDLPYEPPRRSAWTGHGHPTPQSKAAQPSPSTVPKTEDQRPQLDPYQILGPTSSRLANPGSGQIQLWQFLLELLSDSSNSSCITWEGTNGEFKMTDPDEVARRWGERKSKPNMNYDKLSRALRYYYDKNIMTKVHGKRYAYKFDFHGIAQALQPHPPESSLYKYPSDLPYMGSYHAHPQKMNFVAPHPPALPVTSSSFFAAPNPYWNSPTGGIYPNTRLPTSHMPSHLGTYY
# Summary of the method: as §1
# ELF1 = ELF1 (Homo sapiens, UniProt P32519 1-619); details: protein: recombinant; tags: N-terminal GST; dsDNA, one strand shown
# Summary of the method: as §1
# EHF = target: T5, EHF (Homo sapiens, UniProt Q9NZC4 1-300); details: protein: recombinant; tags: N-terminal GST; dsDNA, one strand shown
# T5 sequence: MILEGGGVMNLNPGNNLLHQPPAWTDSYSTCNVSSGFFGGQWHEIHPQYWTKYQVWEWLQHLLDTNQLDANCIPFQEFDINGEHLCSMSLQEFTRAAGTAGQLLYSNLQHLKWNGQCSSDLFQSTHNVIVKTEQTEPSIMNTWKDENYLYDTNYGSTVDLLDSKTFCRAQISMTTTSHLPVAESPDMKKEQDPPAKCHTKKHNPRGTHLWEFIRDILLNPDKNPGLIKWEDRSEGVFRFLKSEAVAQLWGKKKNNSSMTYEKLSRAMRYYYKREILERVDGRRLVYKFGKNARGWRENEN
# Summary of the method: as §1
# SPI1 = SPI1 (Homo sapiens, UniProt P17947 1-270); details: protein: recombinant; tags: N-terminal GST; dsDNA, one strand shown
# Summary of the method: as §1
# SPIB = SPIB (Homo sapiens, UniProt Q01892 1-262); details: protein: recombinant; tags: N-terminal GST; dsDNA, one strand shown
# Summary of the method: as §1
# ELK3 = target: T6, ELK3 (Homo sapiens, UniProt P41970 1-407); details: protein: recombinant; tags: N-terminal GST; dsDNA, one strand shown
# T6 sequence: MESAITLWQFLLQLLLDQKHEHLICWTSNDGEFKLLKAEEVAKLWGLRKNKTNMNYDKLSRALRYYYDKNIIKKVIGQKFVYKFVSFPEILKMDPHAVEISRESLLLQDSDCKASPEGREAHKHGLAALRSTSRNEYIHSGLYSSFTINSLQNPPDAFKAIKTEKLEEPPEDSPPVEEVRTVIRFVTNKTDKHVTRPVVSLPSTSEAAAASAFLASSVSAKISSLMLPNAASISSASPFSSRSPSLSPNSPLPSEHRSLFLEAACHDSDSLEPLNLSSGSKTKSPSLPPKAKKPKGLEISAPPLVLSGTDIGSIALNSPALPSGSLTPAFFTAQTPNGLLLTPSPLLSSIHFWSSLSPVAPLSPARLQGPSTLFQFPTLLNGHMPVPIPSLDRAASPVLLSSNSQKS
# Summary of the method: as §1
# FEV = target: T7, FEV (Homo sapiens, UniProt Q99581 1-238); details: protein: recombinant; tags: N-terminal GST; dsDNA, one strand shown
# T7 sequence: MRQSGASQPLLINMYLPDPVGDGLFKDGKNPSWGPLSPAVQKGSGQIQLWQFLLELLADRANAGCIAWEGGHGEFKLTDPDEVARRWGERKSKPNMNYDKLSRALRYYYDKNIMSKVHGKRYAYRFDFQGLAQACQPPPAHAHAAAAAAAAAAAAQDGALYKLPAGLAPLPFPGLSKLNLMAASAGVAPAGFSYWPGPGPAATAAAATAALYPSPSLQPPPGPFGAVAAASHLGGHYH
# Summary of the method: as §1
# ETV5 = ETV5 (Homo sapiens, UniProt P41161 1-510); details: protein: recombinant; tags: N-terminal GST; dsDNA, one strand shown
# Summary of the method: as §1
# HSF1 = HSF1 (Homo sapiens, UniProt Q00613 1-529); details: protein: recombinant; tags: N-terminal GST; chain copies: 3; dsDNA, one strand shown
# Summary of the method: as §1
# SPIC = target: T8, SPIC (Homo sapiens, UniProt Q8N5J4 1-248); details: protein: recombinant; tags: N-terminal GST; dsDNA, one strand shown
# T8 sequence: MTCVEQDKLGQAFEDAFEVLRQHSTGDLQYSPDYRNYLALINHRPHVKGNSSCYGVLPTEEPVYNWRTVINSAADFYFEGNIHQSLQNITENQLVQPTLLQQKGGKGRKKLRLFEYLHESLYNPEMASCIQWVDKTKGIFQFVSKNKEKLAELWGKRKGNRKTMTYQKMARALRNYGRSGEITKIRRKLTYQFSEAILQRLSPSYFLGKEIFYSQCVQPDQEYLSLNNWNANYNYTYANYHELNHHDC
# Summary of the method: as §1
# ELF4 = ELF4 (Homo sapiens, UniProt Q99607 1-663); details: protein: recombinant; tags: N-terminal GST; dsDNA, one strand shown
# Summary of the method: as §1
# ELK4 = target: T9, ELK4 (Homo sapiens, UniProt P28324-2 1-405); details: protein: recombinant; tags: N-terminal GST; dsDNA, one strand shown
# T9 sequence: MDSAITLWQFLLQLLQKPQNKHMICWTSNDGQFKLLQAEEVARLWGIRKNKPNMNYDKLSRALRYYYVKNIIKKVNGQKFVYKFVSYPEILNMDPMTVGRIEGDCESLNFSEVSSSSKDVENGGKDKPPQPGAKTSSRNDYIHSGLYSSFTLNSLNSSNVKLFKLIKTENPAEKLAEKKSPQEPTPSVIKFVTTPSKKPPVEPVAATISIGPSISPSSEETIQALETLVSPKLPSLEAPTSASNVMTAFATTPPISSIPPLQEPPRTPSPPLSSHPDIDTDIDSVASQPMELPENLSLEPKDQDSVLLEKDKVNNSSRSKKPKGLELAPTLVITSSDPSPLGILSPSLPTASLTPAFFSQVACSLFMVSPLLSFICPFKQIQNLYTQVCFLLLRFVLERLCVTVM
# Summary of the method: as §1
# ETV2 = target: T10, ETV2 (Homo sapiens, UniProt O00321 1-342); details: protein: recombinant; tags: N-terminal GST; dsDNA, one strand shown
# T10 sequence: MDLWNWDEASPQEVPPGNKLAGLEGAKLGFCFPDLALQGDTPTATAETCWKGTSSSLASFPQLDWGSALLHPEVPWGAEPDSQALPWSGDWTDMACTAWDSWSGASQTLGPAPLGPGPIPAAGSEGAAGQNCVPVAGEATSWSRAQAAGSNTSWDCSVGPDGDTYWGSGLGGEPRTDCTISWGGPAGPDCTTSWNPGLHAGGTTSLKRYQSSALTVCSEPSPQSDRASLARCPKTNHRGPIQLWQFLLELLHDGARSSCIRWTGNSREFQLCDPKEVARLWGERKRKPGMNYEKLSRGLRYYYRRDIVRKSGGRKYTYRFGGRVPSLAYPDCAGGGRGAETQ
# Summary of the method: as §1
# ELF3 = target: T11, ELF3 (Homo sapiens, UniProt P78545 1-371); details: protein: recombinant; tags: N-terminal GST; dsDNA, one strand shown
# T11 sequence: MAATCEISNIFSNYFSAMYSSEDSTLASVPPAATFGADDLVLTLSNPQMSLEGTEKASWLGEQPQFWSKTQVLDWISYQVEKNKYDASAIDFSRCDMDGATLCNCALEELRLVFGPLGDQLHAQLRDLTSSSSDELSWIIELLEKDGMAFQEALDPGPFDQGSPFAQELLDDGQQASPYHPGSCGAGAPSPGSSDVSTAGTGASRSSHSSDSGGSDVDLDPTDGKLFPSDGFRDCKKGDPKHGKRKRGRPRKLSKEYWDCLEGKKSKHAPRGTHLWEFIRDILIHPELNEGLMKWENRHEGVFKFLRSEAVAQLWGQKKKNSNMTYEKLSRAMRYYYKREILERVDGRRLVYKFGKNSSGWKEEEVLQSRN
# Summary of the method: as §1
# CRX = CRX (Homo sapiens, UniProt O43186 1-299); details: protein: recombinant; tags: N-terminal GST; dsDNA, one strand shown
# Summary of the method: as §1
# ETV1 = ETV1 (Homo sapiens, UniProt P50549 1-477); details: protein: recombinant; tags: N-terminal GST; dsDNA, one strand shown
# Summary of the method: as §1
# Chain of HSF1 (Q00613 whole entry): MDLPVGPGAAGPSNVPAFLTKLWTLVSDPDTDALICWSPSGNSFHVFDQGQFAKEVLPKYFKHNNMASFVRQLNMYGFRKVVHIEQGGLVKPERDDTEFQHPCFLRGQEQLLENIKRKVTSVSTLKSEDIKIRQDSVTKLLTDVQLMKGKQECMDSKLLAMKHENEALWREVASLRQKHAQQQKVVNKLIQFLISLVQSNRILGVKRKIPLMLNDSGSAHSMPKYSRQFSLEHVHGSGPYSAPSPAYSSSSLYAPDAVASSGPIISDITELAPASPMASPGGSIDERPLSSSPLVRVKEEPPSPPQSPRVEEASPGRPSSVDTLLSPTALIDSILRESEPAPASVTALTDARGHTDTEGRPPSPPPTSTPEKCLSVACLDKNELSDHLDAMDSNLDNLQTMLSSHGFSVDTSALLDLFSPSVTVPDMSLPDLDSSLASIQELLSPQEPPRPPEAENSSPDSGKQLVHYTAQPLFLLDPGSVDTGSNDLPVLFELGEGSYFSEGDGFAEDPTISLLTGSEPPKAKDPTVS
# Chain of ELF1 (P32519 whole entry): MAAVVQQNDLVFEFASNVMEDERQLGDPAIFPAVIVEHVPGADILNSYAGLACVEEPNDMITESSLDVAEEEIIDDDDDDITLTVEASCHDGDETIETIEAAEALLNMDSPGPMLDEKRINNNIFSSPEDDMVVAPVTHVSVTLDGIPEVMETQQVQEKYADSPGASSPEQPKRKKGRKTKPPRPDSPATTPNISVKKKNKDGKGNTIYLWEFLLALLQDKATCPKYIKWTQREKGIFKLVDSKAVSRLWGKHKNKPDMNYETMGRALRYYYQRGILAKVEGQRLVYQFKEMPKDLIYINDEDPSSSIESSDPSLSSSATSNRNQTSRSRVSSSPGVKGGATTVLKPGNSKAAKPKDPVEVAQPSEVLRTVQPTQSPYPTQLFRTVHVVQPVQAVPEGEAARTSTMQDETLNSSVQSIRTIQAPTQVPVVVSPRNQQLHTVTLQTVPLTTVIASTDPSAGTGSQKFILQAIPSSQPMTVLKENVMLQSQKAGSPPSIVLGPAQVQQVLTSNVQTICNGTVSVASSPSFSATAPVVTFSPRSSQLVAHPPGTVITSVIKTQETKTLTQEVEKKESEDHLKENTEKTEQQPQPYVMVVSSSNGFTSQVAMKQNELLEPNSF
# Chain of ETV1 (P50549 whole entry): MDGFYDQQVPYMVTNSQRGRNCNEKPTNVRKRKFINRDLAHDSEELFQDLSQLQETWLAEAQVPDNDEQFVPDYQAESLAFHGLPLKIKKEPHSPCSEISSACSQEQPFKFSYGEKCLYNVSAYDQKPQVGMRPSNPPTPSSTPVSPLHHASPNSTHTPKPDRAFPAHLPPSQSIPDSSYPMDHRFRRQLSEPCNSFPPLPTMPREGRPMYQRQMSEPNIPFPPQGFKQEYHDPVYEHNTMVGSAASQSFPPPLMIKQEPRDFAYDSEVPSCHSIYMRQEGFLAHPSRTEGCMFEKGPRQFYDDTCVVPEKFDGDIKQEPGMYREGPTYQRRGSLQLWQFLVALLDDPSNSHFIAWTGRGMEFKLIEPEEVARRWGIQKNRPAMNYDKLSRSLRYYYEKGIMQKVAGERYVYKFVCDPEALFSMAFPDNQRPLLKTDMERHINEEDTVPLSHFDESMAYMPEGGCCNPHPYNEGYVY
# Chain of ETV5 (P41161 whole entry): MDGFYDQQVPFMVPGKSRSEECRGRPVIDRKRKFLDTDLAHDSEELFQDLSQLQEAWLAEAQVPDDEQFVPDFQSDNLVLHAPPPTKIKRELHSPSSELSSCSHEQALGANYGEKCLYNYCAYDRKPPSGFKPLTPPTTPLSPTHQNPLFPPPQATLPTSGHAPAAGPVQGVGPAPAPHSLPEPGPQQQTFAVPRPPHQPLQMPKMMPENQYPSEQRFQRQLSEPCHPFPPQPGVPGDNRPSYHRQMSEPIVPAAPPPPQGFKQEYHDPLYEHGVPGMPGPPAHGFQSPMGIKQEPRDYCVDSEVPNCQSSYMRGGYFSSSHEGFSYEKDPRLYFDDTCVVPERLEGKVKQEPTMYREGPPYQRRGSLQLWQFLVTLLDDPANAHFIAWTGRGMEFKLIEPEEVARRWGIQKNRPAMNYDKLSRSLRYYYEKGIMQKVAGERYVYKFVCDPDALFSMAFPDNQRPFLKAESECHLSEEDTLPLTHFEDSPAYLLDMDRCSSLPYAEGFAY
# Chain of SPIB (Q01892 whole entry): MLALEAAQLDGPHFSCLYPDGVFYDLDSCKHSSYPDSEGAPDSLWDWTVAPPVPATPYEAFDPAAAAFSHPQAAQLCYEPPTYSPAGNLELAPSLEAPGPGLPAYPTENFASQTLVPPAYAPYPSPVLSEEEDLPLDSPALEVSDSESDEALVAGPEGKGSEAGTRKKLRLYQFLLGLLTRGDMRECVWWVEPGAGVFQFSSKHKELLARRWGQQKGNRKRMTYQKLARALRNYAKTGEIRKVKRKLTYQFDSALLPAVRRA
# Chain of ELF4 (Q99607 whole entry): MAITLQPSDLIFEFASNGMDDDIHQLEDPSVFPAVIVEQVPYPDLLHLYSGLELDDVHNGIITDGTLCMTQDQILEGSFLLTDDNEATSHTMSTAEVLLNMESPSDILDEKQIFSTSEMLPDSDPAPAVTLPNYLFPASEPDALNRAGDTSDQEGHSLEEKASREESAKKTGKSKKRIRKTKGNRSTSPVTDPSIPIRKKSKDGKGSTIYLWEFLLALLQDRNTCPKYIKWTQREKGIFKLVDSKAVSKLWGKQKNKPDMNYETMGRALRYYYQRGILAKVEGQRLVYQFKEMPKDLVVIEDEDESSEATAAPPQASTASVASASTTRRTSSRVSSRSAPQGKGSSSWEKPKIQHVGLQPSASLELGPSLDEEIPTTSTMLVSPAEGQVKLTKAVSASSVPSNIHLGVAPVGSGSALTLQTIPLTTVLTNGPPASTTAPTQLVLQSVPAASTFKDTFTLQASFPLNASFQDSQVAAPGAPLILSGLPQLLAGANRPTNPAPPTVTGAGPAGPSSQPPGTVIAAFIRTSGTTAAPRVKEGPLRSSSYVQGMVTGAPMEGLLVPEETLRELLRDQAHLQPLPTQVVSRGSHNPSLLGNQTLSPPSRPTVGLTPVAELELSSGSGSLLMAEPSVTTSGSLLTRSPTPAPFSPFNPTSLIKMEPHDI
# Chain of CRX (O43186 whole entry): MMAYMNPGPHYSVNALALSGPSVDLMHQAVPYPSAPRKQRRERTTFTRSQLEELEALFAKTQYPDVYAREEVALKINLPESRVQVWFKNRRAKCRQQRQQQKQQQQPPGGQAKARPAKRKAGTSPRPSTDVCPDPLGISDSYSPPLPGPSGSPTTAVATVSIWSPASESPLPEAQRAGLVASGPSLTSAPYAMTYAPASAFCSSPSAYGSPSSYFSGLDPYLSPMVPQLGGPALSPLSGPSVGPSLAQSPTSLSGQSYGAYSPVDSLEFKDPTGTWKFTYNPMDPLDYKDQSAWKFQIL
sequence,measurement,setting,value
ATTTAG,binding signal,FLI1,"1.13 fold enrichment (6-mer frequency, TF over GST control)"
same,binding signal,ELK1,"1.07 fold enrichment (6-mer frequency, TF over GST control)"
same,binding signal,GABPA,"1.27 fold enrichment (6-mer frequency, TF over GST control)"
same,binding signal,ERG,"1.02 fold enrichment (6-mer frequency, TF over GST control)"
same,binding signal,ELF1,"1.15 fold enrichment (6-mer frequency, TF over GST control)"
same,binding signal,EHF,"1.14 fold enrichment (6-mer frequency, TF over GST control)"
same,binding signal,SPI1,"1.11 fold enrichment (6-mer frequency, TF over GST control)"
same,binding signal,SPIB,"1.16 fold enrichment (6-mer frequency, TF over GST control)"
same,binding signal,ELK3,"1.09 fold enrichment (6-mer frequency, TF over GST control)"
same,binding signal,FEV,"1.08 fold enrichment (6-mer frequency, TF over GST control)"
same,binding signal,ETV5,"1.06 fold enrichment (6-mer frequency, TF over GST control)"
same,binding signal,HSF1,"1.37 fold enrichment (6-mer frequency, TF over GST control)"
same,binding signal,SPIC,"1.2 fold enrichment (6-mer frequency, TF over GST control)"
same,binding signal,ELF4,"1.05 fold enrichment (6-mer frequency, TF over GST control)"
same,binding signal,ELK4,"1.17 fold enrichment (6-mer frequency, TF over GST control)"
same,binding signal,ETV2,"1.3 fold enrichment (6-mer frequency, TF over GST control)"
same,binding signal,ELF3,"1.17 fold enrichment (6-mer frequency, TF over GST control)"
same,binding signal,CRX,"1.66 fold enrichment (6-mer frequency, TF over GST control)"
same,binding signal,ETV1,"1.11 fold enrichment (6-mer frequency, TF over GST control)"

# From publication PMC7862700, “An all-to-all approach to the identification of sequence-specific readers for epigenetic DNA modifications on cytosine”
